A1 inh: inhibitors of the anti-apoptotic protein A1, read as caspase activation. MEF A1-2A-BIM cells, Caspase-Glo 3/7 luminescence, 3 h; percent of clofoctol response, vehicle zero. caspase activation, % (no concentration beside the values). 330,000 compounds, 0.066% hits. AID 2462;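 active = over half of replicate activation scores above 10%, or exactly half above 10 with the replicate mean above 10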
B2AR ag: human beta-2 adrenergic receptor agonism by FAP. Am2.2-beta2AR cells, FAP receptor internalization, flow cytometry. response, % (no concentration beside the values). 340,000 compounds, 0.43% hits. AID 504454;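 active = response above a set limit, near 3 SD of response in nonfluorescent compounds, cut at about 42% in these data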
Target sequence (P07550 whole entry, looked up): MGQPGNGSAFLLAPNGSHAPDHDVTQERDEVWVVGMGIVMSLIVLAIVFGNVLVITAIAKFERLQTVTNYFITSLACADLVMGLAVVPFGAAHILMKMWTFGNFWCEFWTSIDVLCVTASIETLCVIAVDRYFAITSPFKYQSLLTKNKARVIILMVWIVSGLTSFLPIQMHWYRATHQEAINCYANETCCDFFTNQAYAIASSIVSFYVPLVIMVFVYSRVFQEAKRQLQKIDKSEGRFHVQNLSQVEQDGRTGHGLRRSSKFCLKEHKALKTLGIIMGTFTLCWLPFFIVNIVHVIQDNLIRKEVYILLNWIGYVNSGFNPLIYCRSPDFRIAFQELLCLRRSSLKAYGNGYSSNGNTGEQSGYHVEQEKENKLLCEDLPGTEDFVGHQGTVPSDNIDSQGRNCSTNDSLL
NTR1 ag: NTR1 (human) agonism; 330,000 compounds, 0.17% hits; P30989; NTR1-U2OS beta-arrestin-GFP spot imaging, agonist mode; AID 493036; activation, % at 20 µM;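 active = activation at or above 40% of the spot to cytoplasm intensity ratio, with at least 20 cells analyzed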;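 note: 0% = DMSO without peptide and 100% = 100 nM NTR1 peptide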
Target sequence (P30989 whole entry, looked up): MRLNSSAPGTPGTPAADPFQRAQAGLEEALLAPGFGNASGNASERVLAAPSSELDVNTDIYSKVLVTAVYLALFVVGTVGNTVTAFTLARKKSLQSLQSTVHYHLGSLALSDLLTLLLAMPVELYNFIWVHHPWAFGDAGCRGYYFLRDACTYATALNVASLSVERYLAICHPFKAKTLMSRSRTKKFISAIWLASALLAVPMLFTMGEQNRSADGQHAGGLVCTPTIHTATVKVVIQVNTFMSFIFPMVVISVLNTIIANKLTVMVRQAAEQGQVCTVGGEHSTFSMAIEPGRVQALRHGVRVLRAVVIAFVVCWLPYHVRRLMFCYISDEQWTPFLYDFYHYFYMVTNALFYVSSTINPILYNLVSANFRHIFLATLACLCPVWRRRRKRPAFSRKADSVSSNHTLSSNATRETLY
VLA-4 inh: inhibition in a human VLA-4 binding assay. VLA-4 expressing cells, ligand binding flow cytometry. inhibition, % (about 7 µM as worked out from the volumes in the protocol). AID 2557. P13612. 330,000 compounds, 0.2% hits; in the data active = inhibition above about 50%
GRK2 aptamer HTS: inhibitors of human GRK2 displacing RNA aptamer. P25098. bead flow cytometry, FAM-aptamer displacement from GRK2. inhibition of aptamer binding, % at 10 µM. 330,000 compounds, 0.59% hits. AID 488847;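 active = inhibition of aptamer binding above 40%, roughly 3 SD of noise, on plates passing a quality check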;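 note: median bead fluorescence of bound FAM aptamer so fluorescent compounds give negative values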
GRK2 CP1: confirmation of human GRK2 inhibitors displacing RNA aptamer; shares compounds with GRK2 aptamer HTS; aptamer displacement, % at 10 µM; bead-bound GRK2, FAM-aptamer displacement, flow cytometry; AID 504451; 2,000 compounds, 4% hits;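 active = aptamer displacement above 40%, near three times the noise of non-fluorescent compounds, on plates passing quality checks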;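 note: negative values mostly reflect intrinsic compound fluorescence rather than true enhancement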
FAM quench CP1: aptamer fluorescence quenching in GRK2 counter-screen | shares compounds with GRK2 aptamer HTS | Carboxyfluorescein RNA aptamer on beads, flow cytometry quenching; stronger effect = lower value | fluorescence response (% of DMSO), % at 10 µM | 2,000 tested, under 10 active | AID 504580;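 active = compounds that quench the bead-bound fluorescent RNA probe, cutting fluorescence to under half of the solvent control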;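 note: counterscreen run without GRK2 so only probe quenching by compound is measured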
GRK2 confirm 2: confirmation of human GRK2 inhibitors binding RNA aptamer site; shares compounds with GRK2 aptamer HTS; bead-bound GRK2, FAM-aptamer displacement, flow cytometry; inhibition of aptamer binding, % at 10 µM; 360 tested, under 10 active;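 active = inhibition of aptamer binding above 40%, about triple the noise seen with nonglowing compounds, on plates passing quality control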;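 note: negative values mostly come from compounds that fluoresce themselves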
FAM quench CP2: aptamer fluorescence quenching in GRK2 counter-screen; shares compounds with GRK2 aptamer HTS; carboxyfluorescein RNA aptamer beads, flow cytometry quenching; stronger effect = lower value; fluorescence response vs DMSO, % at 10 µM; 360 tested, under 10 active;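 active = response vs DMSO under 50%, meaning signal dropped by over half, treated as fluorescence quencher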;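 note: labelled aptamer on streptavidin beads without GRK2 as a quench counter-screen; 100% = bead fluorescence of DMSO wells and lower means quenching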
* hit, by the source's call; ? = inconclusive; / = no result given. A selection: hits, their analogues and other compounds. The true share with any hit is near 1.3%.

SMILES | A1 inh | B2AR ag | NTR1 ag | VLA-4 inh | GRK2 aptamer HTS | GRK2 CP1 | FAM quench CP1 | others
CC(C)[C@H](NS(=O)(=O)c1ccccc1)C(=O)Nc1ccccc1N1CCOCC1 | 0.0 | -4.4 | 2.3 | 16.1 | 1.0 | / | /
O=C(NCC1COCCO1)c1cc(COc2c(F)cccc2F)on1 (stereo unspecified) | -0.2 | -5.2 | -0.3 | 11.8 | 2.0 | / | /
COc1cccc(CC2(CO)CCCN(Cc3ccc(C)s3)C2)c1 (stereo unspecified) | 0.2 | 9.7 | -0.3 | 9.2 | 0.0 | / | /
Cc1cccc(C)c1NC(=O)CCS(=O)(=O)c1ccc(Br)cc1 | 1.4 | -0.6 | -1.1 | 2.9 | 2.0 | / | /
N#C/C(=C\c1cccc([N+](=O)[O-])c1)C(=O)Nc1cccnc1 | 0.1 | 2.2 | -0.9 | 6.8 | 0.0 | / | /
COc1cc(OC)cc(C(=O)Nc2cccc(-c3ccc(N4CCOCC4)nn3)c2)c1 | 0.1 | 3.8 | 0.4 | -0.5 | 5.0 | / | /
CCSc1nc2sc3c(c2c(=O)n1CC)CCC3 | -0.3 | 4.9 | 5.3 | -9.2 | 3.0 | / | / | GRK2 confirm 2=16.1;FAM quench CP2=99.0
COc1cccc(/C=N/NC(=O)CSc2ccccc2C)c1O | 1.1 | 2.2 | 3.4 | 9.8 | 0.0 | / | /
CNC(=O)c1c(NC(=O)CCS(=O)(=O)c2ccc(C)cc2)sc2c1CCN(C(=O)OC)C2 | 1.0 | -1.0 | 0.0 | -7.6 | 0.0 | / | / | GRK2 confirm 2=12.4;FAM quench CP2=98.0
OCC1(CCCc2ccccc2)CCN(Cc2cnc(N3CCOCC3)s2)CC1 | -0.2 | -5.2 | -0.2 | -5.8 | 0.0 | -2.5 | 94.0
COc1ccc(C(=O)NCc2ccco2)cc1S(=O)(=O)NC1CC1 | -0.3 | 7.4 | -1.4 | -0.7 | 0.0 | / | /
O=C1CC(N2CCN(c3ccccc3)CC2)C(=O)N1c1cccc(Cl)c1 (stereo unspecified) | -0.2 | 0.7 | -0.4 | 2.9 | 43.0* | 2.5 | 96.0
O=C(O)C1CC(c2ccccc2F)=NO1 (stereo unspecified) | 1.3 | 7.9 | -0.3 | -5.9 | 6.0 | / | / | GRK2 confirm 2=-25.3;FAM quench CP2=102.0
CCNc1c(NS(=O)(=O)c2ccc(OC)c(Cl)c2)c(=O)oc2ccccc12 | -0.7 | -17.3 | 1.2 | -3.7 | 69.0* | 4.9 | 101.3
CC(C)N(C(=O)[C@H]1C[C@H](CC(=O)NC(C)(C)C)C(=O)N2CCc3c([nH]c4cc(-c5ccco5)ccc34)[C@]12C)C(C)C | / | 1.0 | 6.7 | / | 2.0 | / | /
Cc1sc2nc(SCC(=O)N3CCOCC3)[nH]c(=O)c2c1-c1ccccc1 | 0.0 | 15.6 | 0.4 | -0.9 | 93.0* | / | / | GRK2 confirm 2=4.4;FAM quench CP2=100.0
O=C(CSc1nc2[nH]ncc2c(=O)n1-c1ccccc1Br)NCc1ccco1 | -1.6 | 0.9 | 1.2 | -20.8 | 2.0 | / | / | GRK2 confirm 2=9.0;FAM quench CP2=99.0
CCc1ccccc1N(CC(=O)Nc1cccnc1)S(=O)(=O)c1ccccc1 | 0.6 | -1.2 | 2.1 | -13.9 | 4.0 | / | /
CC(=O)c1ccccc1NC(=O)COC(=O)CN1C(=O)C2CCCCC2C1=O (stereo unspecified) | 1.3 | -0.8 | -1.7 | 0.0 | 0.0 | / | /
Cc1ccc2c(c1)c(C1=c3ccccc3=NC1=O)c(O)n2C | ? | -2.5 | 5.8 | 3.0 | 0.0 | / | /
Cc1cc(C)n2nc(SCC(=O)c3c(N)n(CC(C)C)c(=O)n(C)c3=O)nc2n1 | 0.2 | -8.6 | -0.9 | 5.5 | 72.0* | -3.1 | 101.4
CC(=O)Nc1cccc(C(=O)/C=C/c2ccc(/C=C/C(=O)c3cccc(NC(C)=O)c3)cc2)c1 | -0.3 | / | 11.1 | 31.2 | 0.0 | / | /
COc1ccc(-c2noc(N3CCC(C(=O)NCCCN4CCCC(C)C4)CC3)n2)cc1 (stereo unspecified) | 0.8 | -2.5 | 1.2 | 16.5 | 2.0 | / | /
CN(CC(=O)Nc1cccc(F)c1)C(=O)CCc1nc2ccccc2c(=O)[nH]1 | -0.4 | 3.2 | -0.8 | 7.3 | 2.0 | / | /
Cc1ccc(NC2=NC(C(=O)Nc3ccc(C)c(C)c3)CC(=O)N2)cc1 (stereo unspecified) | 1.3 | 4.7 | 1.8 | 5.8 | 0.0 | -2.5 | 102.3
SMILES | A1 inh | B2AR ag | NTR1 ag | VLA-4 inh | GRK2 aptamer HTS | GRK2 CP1 | FAM quench CP1 | others
CN1CCCN(S(=O)(=O)c2cccc(C#N)c2)CC1 | -0.8 | 0.7 | -0.7 | 25.6 | 0.0 | / | /
CS(=O)(=O)N(CC(=O)Nc1ccc2c(c1)OCO2)c1ccc2c(c1)OCO2 | -0.5 | 18.8 | -0.2 | 10.1 | 0.0 | / | /
O=C(Cn1cnc([N+](=O)[O-])c1)NC1CCCC1 | -0.3 | 3.6 | 1.8 | -7.7 | 0.0 | / | /
CCOc1cc(S(=O)(=O)N2CCN=C2Cc2ccccc2)ccc1F | 0.3 | 1.7 | -0.4 | -4.8 | 44.0* | / | / | GRK2 confirm 2=-6.9;FAM quench CP2=101.0
O=C(O)c1ccc(Cl)c(N2C(=O)Nc3ccccc3N2O)c1 | 0.7 | 0.6 | -0.4 | 7.2 | 2.0 | / | /
CCN1C(=O)[C@H]2[C@@H](c3ccc(-c4ccccc4)cc3)N[C@@](CC(C)C)(C(=O)OC)[C@H]2C1=O | -0.2 | -1.6 | 2.7 | -4.3 | 3.0 | / | /
Oc1ccc(-c2nccc(-c3ccc(Br)cc3)n2)cc1 | -0.2 | -6.8 | 7.0 | 0.6 | 6.0 | -5.3 | 100.2
Cc1c(C(=O)Nc2ccc3c(c2)OCCO3)cnn1C | 2.0 | 2.1 | 0.1 | 8.5 | 0.0 | / | /
COc1cc2c(cc1OC)C(C)N(S(=O)(=O)c1cccs1)CC2 (stereo unspecified) | 0.7 | 1.5 | 3.0 | 29.9 | 1.0 | / | /
CCCN(CCC)S(=O)(=O)c1ccc(C(=O)NCc2ccco2)cc1 | 1.6 | 0.3 | 0.4 | -6.4 | 64.0* | -1.6 | 103.4
O=C(c1ccc2nc(N3CCOCC3)sc2c1)N1CCC(Cc2ccccc2)CC1 | -0.5 | -1.9 | 8.2 | -2.7 | 3.0 | / | /
COc1ccc(C(=O)Nc2cccc(-c3ccc(N4CCOCC4)nn3)c2)cc1 | -1.2 | 14.8 | 0.6 | 18.4 | 1.0 | 4.3 | 102.5
CN(CC(=O)Nc1ccccc1)CC(=O)Nc1ccccc1Cl | 0.1 | -9.7 | -0.5 | 6.2 | 2.0 | / | /
Cc1ccc(S(=O)(=O)N2CCN(C(=O)COC(=O)COc3ccccc3C(C)C)CC2)c(C)c1 | / | 10.6 | / | / | / | / | /
O=C(C1CCCN1S(=O)(=O)c1ccc(Cl)cc1)N1CCCCC1 (stereo unspecified) | 0.2 | -6.5 | -0.2 | -0.1 | 17.0 | / | /
COc1c2ccc(OCC/C(C)=C/C(=O)C=C(C)C)cc2nc2occc12 | 1.9 | -5.3 | 1.7 | -16.4 | 0.0 | / | /
CCOC(=O)c1sc(NC(=O)CSc2nc(-c3ccco3)cc(C(F)(F)F)n2)c(C(=O)OCC)c1C | / | 5.3 | / | / | / | / | /
S=C1NCN(Cc2ccco2)CN1 | -0.4 | -1.2 | 0.8 | -2.4 | 1.0 | / | /
O=C(O)c1ccc(-n2c(-c3cc(-c4ccco4)[nH]n3)n[nH]c2=S)cc1 | 0.2 | -1.3 | 1.0 | -0.9 | 80.0* | 4.1 | 99.0
CCCCc1nnc(NC(=O)CCS(=O)(=O)c2ccc(Cl)cc2)s1 | 0.4 | -1.9 | 0.9 | 0.2 | 3.0 | 1.0 | 92.3

Screens as filed in PubChem.
